Shown are actives, neighbours in structure and some others; about 7.9% of the full set was active somewhere.
HT1080-NT tox – kills 2HG-producing HT-1080-NT fibrosarcoma cells; HT-1080-NT fibrosarcoma viability, CellTiter-Glo ATP luminescence, 48 h; AID 686970; Potency, µM (doses to about 46.1 µM), usual class: cytotoxic; 360,000 tested, 1.6% active;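 also: NT is the 2HG producing partner of a matched IDH1 knockdown line; nearly all actives have a fitted effect of over 55% in size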
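HT-1080-NT; 750 cells/well; 5% FBS RPMI; 48 h compound, 37 degrees C; CellTiter-Glo luminescence; curve fitting and curve-class assignment.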
HT1080 IDH1KD tx – kills HT-1080 cells with IDH1 knockdown | HT-1080 IDH1 knockdown viability, ATP luminescence, 48 h | Potency, µM (highest dose often 46.1 µM), usual class: cytotoxic | 360,000 tested, 2% active | AID 686971
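IDH1KD HT-1080 cells, 750/well, RPMI + 5% FBS; compound pinned after 2 h settling; 48 h, 37 °C; CellTiter-Glo luminescence; % activity normalised to DMSO and no-cell wells; curves fitted, classed by r2 and efficacy.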
MCF10A rereplic – DNA re-replication induction in MCF 10a cells; MCF 10A DNA re-replication, Hoechst nuclear intensity, 48 h; Potency, µM (series often up to 46.1 µM), usual class: activators; 350,000 tested, 2.9% active; AID 624296; also: nearly all actives have a fitted effect of over 50% in size
SW480 rerep – DNA re-replication induction in SW480 cells; 340,000 tested, 1.8% active; SW480 DNA re-replication, Hoechst DNA content imaging, 48 h; Potency, µM (titrated, usually from 46.1 µM), most hits filed as activators; also: nearly all actives have a fitted effect of over 55% in size
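Compounds, transferred as 23 nL by pin tool, were incubated with cells for 48 hr; DNA content per nucleus was then quantified by Hoechst staining and fluorescence plate imaging.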
KB-3-1 cytotox – KB-3-1 parental cell cytotoxicity. KB-3-1 viability, CellTiter-Glo ATP luminescence, 72 h. Potency, µM (top dose mostly 46.1 µM), most hits filed as cytotoxic. 400,000 tested, 1.4% active. AID 1347075; also: nearly all actives have a fitted effect of over 60% in size
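Parental KB-3-1 adenocarcinoma cells in phenol-red-free DMEM with 10% FBS were pin-treated with compounds at several concentrations, incubated 72 h at 37 °C, and viability read by CellTiter-Glo luminescence; concentration-effect curves were fitted after normalization.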
KB-V1 cytotox – kills drug-selected multidrug resistant KB-V1 cells. KB-V1 MDR cells viability, CellTiter-Glo, 72 h. Potency, µM (series often up to 46.1 µM), usual class: cytotoxic. 400,000 tested, 3.4% active; also: nearly all actives have a fitted effect of over 60% in size
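qHTS viability screen in drug-selected KB-V1 MDR cells: 72 h compound treatment at 37 degrees C, ATP luminescence end point.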
Numbers stand for hits; i = inactive; ? = inconclusive; nt = no result shown; ! = a repeat was not active; [ ] = remark or other dose. Calls follow the shape of the dose curve; as a rule, active = well fitted curve in the direction sought with a large enough effect; inconclusive = small, poorly fitted or top-dose-only effect, or another doubt; inactive = no such curve, though single readings can be large; an effect the other way counts as inactive or inconclusive.

SMILES	HT1080-NT tox	HT1080 IDH1KD tx	MCF10A rereplic	SW480 rerep	KB-3-1 cytotox	KB-V1 cytotox
Cc1[nH]n(-c2ccccc2)c(=O)c1C=Nc1ccc(S(=O)(=O)NC(N)=O)cc1	i	i	i	i	i	i
Cc1ccc(O)c(/C=N/NC(=O)CN2CCCC2)c1	i	?	i	i	i	?
CCN(CC(=O)Nc1ccc(NC(C)=O)cc1)C(=O)C1CCCN(C(=O)c2ccc(Cl)cc2)C1 (stereo not given)	i	i	i	i	i	i
Cn1c(=O)c([N+](=O)[O-])c(NCCCn2ccnc2)c2ccccc21	i	i	?	i	i	i
CCC(=O)Nc1nc(C)c(-c2csc(Nc3cccc(O)c3)n2)s1	?	0.46µM	21µM	?	?	?
COc1ccc2c(-c3ccc(S(N)(=O)=O)cc3)c(-c3ccc(S(C)(=O)=O)cc3)sc2c1	23µM	?	?	?	i	i
CCN(CC)c1ccc2cc(NC(=O)CCC(=O)O)c(=O)oc2c1	i	i	i	i	i	i
COCCNCCCOc1ccc(Cl)cc1Br	?	?	i	i	i	i
FC(F)(F)c1ccccc1NC(=S)N1CCCC1	i	i	i	?	i	i
CC(C)N(C1=N/C(=C\c2ccco2)C(=O)N1c1ccccc1)C(C)C	i	i	7.3µM	?	i	i
O=C(NCc1cccnc1)C1CCN(c2ccc(S(=O)(=O)N3CCOCC3)cc2Cl)CC1	?	?	i	?	23.1µM	i
CC1=C(n2nnc3ccccc32)C(c2ccccc2)C(C#N)=C(N)O1 (stereo not given)	i	i	i	i	i	i
O=C(NC1CCCCC1)N1CCN(Cc2ccco2)CC1	i	i	i	i	i	i
COc1ccc(/C=N/OCC(=O)NC(c2ccccc2)c2ccccc2)c(OC)c1	i	i	?	i	i	23µM
O=C(/C(=C/O)N=Nc1ccccc1)c1ccncc1	?	i[9.24 µM]	?	i	i	i
Cc1ccc2nc(CSc3nc(C)ccc3C#N)[nH]c2c1	18µM	16µM	?	?	i	i
O=C(NC12CC3CC(CC(C3)C1)C2)c1ccc([N+](=O)[O-])o1	?	?	8.2µM	?	5.17µM	i
CC(=O)c1cccc(NC(=O)c2ccc([N+](=O)[O-])o2)c1	15µM	?	4.1µM	?	?	16µM
CCCCn1c(N)c(Sc2ccc(C)cc2)c(=O)[nH]c1=O	i	i	i	i	i	i
O=C(Cn1cnc2c(nnn2Cc2ccc(F)cc2)c1=O)N1CCCc2ccccc21	i	i	i	i	i	16µM
CCOc1ccc(NC(=O)CN(C)C(=O)c2csc3c2CCCC3)cc1OCC	i	i	i	i	i	15µM
C#CCOCCOCCOCCNc1nc(N2CCN(C(=O)CCCCCCCCCCNC(=O)[C@@H](CCSC)n3cc(CCO)nn3)CC2)nc(N2CCN(C(=O)CCCCCCCCCCNC(=O)[C@H](CO)n3cc(CCCCCN)nn3)CC2)n1	?	?	i	i	i	i
O=[N+]([O-])c1ccc(CN2CCN(c3ccc([N+](=O)[O-])cc3)CC2)cc1	?	?	i	i	?	i
O=C(Oc1c(CN2CCOCC2)cc(Cl)c2cccnc12)c1ccccc1Br	?	?	?	3.3µM	?	?
O=[N+]([O-])c1ccc(Sc2nnnn2-c2ccccc2)nc1	16µM	21µM	3.7µM	6.5µM	?	?
SMILES	HT1080-NT tox	HT1080 IDH1KD tx	MCF10A rereplic	SW480 rerep	KB-3-1 cytotox	KB-V1 cytotox
CCOc1cc(C(=O)N2CCN=C2SC)cc(OCC)c1OCC	i	i	?	i	i	i
O=C(NCC1CCCO1)c1cccc2c1C(=O)c1ccc(N3CCC(Cc4ccccc4)CC3)cc1S2(=O)=O (stereo not given)	i	i	3.66µM	i	?	23.1µM
CCc1ccc(NC(=O)CS(=O)CC(=O)Nc2ccc(F)cc2F)cc1 (stereo not given)	i	?	i	i	i	i
O=C(NCCCc1nc2ccccc2[nH]1)c1cccs1	i	i	i	i	i	i
CCc1nc(N2CCCC(C)C2)c2oc3ccccc3c2n1 (stereo not given)	?	?	?	i	?	5.2µM
Cc1ccc(NC(=O)CCC(=O)NNC(=O)CCc2ccccc2)c(C)c1	i	i	i	i	i	i
O=C(O)C1C2CCC(C2)C1C(=O)NCCC1=CCCCC1 (stereo not given)	i	i	i	0.517µM	i	i
COc1ccc(-c2cc(C(F)(F)F)n3nc(C(=O)NCCCN4CCOCC4)cc3n2)cc1	i	i	?	8.2µM	i	i
COc1ccc(C(=O)NCC(=O)N2CCCC(C)C2)cc1OC (stereo not given)	i	i	i	i	i	i
O=C1/C(=C/c2ccco2)N=C(N2CCCCC2)N1c1ccccc1	i	i	?	?	i	i
CC(=O)c1cccc(NC(=O)c2cc(=O)c3ccccc3o2)c1	i	i	i	i	i	i
COc1ccc(CCn2c(=S)[nH]c3cc(C(=O)NCc4ccco4)ccc3c2=O)cc1OC	?	i	?	i	16µM	i
CCSC1=NSC2=NC(=O)/C(=C\c3coc4ccccc4c3=O)C(=N)N12	i	i	18µM	?	i	i
CCOc1ccc(NC(=O)c2cnccn2)cc1	i	i	i	i	?	i
O=C(CC(c1ccco1)C1CCCCC1=O)c1ccco1 (stereo not given)	i	i	i	i	i	i
Cn1c(CC2C(=O)Nc3ccc(Br)cc32)nc2ccccc2c1=O (stereo not given)	?	i	?	i	?	10µM
COC(C(=O)Nc1ccc(S(=O)(=O)Nc2cccc3ccccc23)cc1)c1ccccc1 (stereo not given)	i	i	?	nt	i	18µM
CCOC(=O)c1cnn(-c2nc3c(C)cccc3s2)c1C(F)(F)F	i	i	?	i	i	i
CCN(CC)CCCNc1oc(/C=C/c2ccccc2)nc1C#N	i	i	?	21µM	i	i
S=c1nc[nH]c2c1ncn2-c1ccc(Cl)cc1	i	i	i	i	?	10µM
COc1ccc(-c2ccc(-c3cc(=O)oc4cc(OC)c(OC)c(OC)c34)cc2)cc1F	i	i	?	i	i	i
O=C(NCCOc1ccccc1)c1cc([N+](=O)[O-])ccc1N1CCOCC1	?	7.3µM	10µM	2.9µM	?	?
CCOC(=O)c1c(C)[nH]c(C(=O)N/N=C/c2ccc(Br)cc2)c1C	0.15µM	0.092µM	?	0.73µM	?	i
COc1cc(NC(=O)CSc2nnc3ccccn23)cc(OC)c1	i	i	i	i	i	i

Screening data from PubChem.
